Screening data as filed in PubChem BioAssay.
A selection: hits, their analogues and other compounds. The true share with any hit is near 0.83%.
LRH-1 inv ag: NR5A2 inverse agonism in reporter assay; inhibition, % at 3.6 µM; actives 0.13% (n = 360,000); HEK293T StAR-luciferase reporter, LRH-1 transfected, 24 h; O00482;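 active = inhibition above the mean inhibition of all tested compounds plus 3 SD, cut at about 73% in these data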;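 also: 0% = DMSO wells and 100% = reporter-only cells lacking LRH-1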
NCOA2 inhibitor: inhibits human steroid receptor coactivator 2. HEK293 GAL4-SRC2 luciferase reporter, luminescence. inhibition, % at 9 µM. actives 0.17% (n = 370,000). AID 651957;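 active = inhibition above the mean inhibition of all tested compounds plus 3 SD, set per campaign, cut at about 52% in these data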;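 also: 0% = DMSO treated cells and 100% = cells given Gossypol at 36 µM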
Target sequence (Q15596 whole entry, looked up, the tested form may be a part): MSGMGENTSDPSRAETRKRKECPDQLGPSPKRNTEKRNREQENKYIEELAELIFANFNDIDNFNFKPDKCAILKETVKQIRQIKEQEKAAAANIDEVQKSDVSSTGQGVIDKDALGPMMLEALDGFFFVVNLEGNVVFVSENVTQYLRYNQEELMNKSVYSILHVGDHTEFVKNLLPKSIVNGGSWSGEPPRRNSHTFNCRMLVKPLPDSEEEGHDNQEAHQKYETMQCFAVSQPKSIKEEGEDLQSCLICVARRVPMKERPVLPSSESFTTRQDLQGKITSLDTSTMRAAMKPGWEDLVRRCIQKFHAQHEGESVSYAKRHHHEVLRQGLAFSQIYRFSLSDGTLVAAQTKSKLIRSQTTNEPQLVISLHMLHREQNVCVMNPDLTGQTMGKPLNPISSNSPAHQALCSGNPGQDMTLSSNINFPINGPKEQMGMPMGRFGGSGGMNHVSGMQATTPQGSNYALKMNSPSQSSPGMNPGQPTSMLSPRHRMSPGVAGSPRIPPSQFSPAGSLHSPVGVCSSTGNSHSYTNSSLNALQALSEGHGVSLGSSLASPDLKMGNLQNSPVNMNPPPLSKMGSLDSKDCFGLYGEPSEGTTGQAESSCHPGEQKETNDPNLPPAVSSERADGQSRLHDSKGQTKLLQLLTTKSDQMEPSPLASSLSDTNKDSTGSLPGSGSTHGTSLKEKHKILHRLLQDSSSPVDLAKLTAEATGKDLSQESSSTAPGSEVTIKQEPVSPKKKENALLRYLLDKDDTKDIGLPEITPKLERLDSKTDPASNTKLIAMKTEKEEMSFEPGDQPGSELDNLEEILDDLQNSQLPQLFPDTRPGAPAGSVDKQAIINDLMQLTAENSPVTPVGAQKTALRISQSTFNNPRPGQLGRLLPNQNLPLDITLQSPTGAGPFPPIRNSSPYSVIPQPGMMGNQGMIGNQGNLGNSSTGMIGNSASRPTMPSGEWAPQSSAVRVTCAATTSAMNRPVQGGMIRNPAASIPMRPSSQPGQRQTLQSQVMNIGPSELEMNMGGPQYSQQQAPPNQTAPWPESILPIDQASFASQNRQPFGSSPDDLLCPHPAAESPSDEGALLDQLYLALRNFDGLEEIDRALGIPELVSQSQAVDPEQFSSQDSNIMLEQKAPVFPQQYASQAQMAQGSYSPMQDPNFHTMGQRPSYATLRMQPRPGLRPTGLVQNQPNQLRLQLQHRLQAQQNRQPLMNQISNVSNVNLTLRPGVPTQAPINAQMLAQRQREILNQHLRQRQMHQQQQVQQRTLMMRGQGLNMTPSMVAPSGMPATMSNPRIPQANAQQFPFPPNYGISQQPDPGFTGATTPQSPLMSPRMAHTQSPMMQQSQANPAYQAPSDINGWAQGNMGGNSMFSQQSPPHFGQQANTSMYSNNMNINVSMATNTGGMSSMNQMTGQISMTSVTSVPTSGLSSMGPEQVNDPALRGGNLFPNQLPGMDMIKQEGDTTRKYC
SRC1 inh: human NCOA1 inhibition; inhibition, % at 3.6 µM; HEK293 GAL4-SRC1 luciferase reporter, luminescence; Q15788; AID 588354; actives 0.12% (n = 360,000);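 active = inhibition above the campaign mean plus 3 SD, with each screening campaign given its own cutoff, cut at about 60% in these data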;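 also: 0% = DMSO treated cells and 100% = gossypol at 36 µM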
NR2F2 inh: inhibitors of human COUP-TFII (NR2F2); HEK293T NGFI-A luciferase reporter, luminescence; inhibition, % at 8.6 µM; actives 0.7% (n = 370,000);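 active = inhibition above a per-plate cutoff, mean inhibition of test wells between control levels plus 3 SD, cut at about 38% in these data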;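 also: cells cotransfected with COUP-TFII expression vector driving the NGFI-A reporter; 0% = median of COUP-TF2 test wells and 100% = reporter-only cells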
SRC3 inh: inhibitors of human steroid receptor coactivator 3 (SRC3) | actives 0.17% (n = 360,000) | inhibition, % at 3.6 µM | Q9Y6Q9 | HEK293 GAL4-SRC3 luciferase reporter, luminescence;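 active = inhibition above a per-campaign cutoff, the mean of all compounds plus 3 SD, cut at about 60% in these data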;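 also: 0% = DMSO-treated cells and 100% = gossypol-treated cells at 36 µM; higher means less SRC3-driven luciferase light from the GAL4 reporter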
Gal4-VP16 ctr: VP16 inhibition counter-screen for COUP-TFII | inhibition, % at 8.5 µM | HEK293 Gal4-VP16 luciferase reporter, luminescence | actives 25% (n = 2,500) | shares compounds with NR2F2 inh; in the data active = inhibition above about 13%
COUP-TFII conf: COUP-TFII (NR2F2) inhibition, confirmation assay; shares compounds with NR2F2 inh; HEK293 NGFI-A luciferase reporter, luminescence; inhibition, % at 8.5 µM; actives 45% (n = 2,500); AID 687008;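 active = mean inhibition over three repeats above a set limit taken from the earlier primary screen, cut at about 38% in these data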;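 also: 100% = cells given the luciferase reporter alone without the COUP-TF2 vector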
The depositor's hits bear a star.

`COc1cc(/C=C2\COC/C(=C\c3cc(OC)c(OC)c(OC)c3)C2=O)cc(OC)c1OC` gave LRH-1 inv ag -12, NCOA2 inhibitor 75*, SRC1 inh -187, NR2F2 inh 60*, SRC3 inh 3, Gal4-VP16 ctr 92* and COUP-TFII conf 103*.
CCN1/C(=C/C=C/c2oc3ccc(-c4ccccc4)cc3[n+]2CC)Oc2ccc(-c3ccccc3)cc21 was read as LRH-1 inv ag 67, NCOA2 inhibitor 29, SRC1 inh 59, NR2F2 inh 84*, SRC3 inh 48, Gal4-VP16 ctr 40* and COUP-TFII conf 94*.
`CN(CC(=O)Nc1cccc(S(=O)(=O)N2CCCC2)c1)CC(=O)Nc1ccc(Cl)c(C(F)(F)F)c1` gave LRH-1 inv ag 17, NCOA2 inhibitor 11, SRC1 inh 24, NR2F2 inh 42*, SRC3 inh 5, Gal4-VP16 ctr 3 and COUP-TFII conf 11.
For CCC(C)N(c1nc(C)nc2c1nnn2Cc1ccccc1)C(C)CC (stereo unspecified) the results were NCOA2 inhibitor 2 and NR2F2 inh 24.
`Cc1cc(NS(=O)(=O)c2ccc(NC(=O)CSc3nnc(-c4ccncc4)n3-c3ccccc3)cc2)nc(C)n1` gave NCOA2 inhibitor -19 and NR2F2 inh -52.
Screening CCN(CC)S(=O)(=O)c1cccc(C(=O)Nc2ccc(C#N)cc2)c1 returned LRH-1 inv ag 33, NCOA2 inhibitor 4, SRC1 inh 9, NR2F2 inh 55*, SRC3 inh 20, Gal4-VP16 ctr -5 and COUP-TFII conf 40*.
Screening Cc1cn(-c2cc(NC(=O)c3ccc(C)c(Nc4nccc(-c5cccnc5)n4)c3)cc(C(F)(F)F)c2)cn1 returned NCOA2 inhibitor 33 and NR2F2 inh -3.
COC[C@H]1O[C@]2(c3ccccc3)CO[C@H]1[C@@H](/C=C/c1ccccc1)C2 was read as NCOA2 inhibitor 6 and NR2F2 inh 4.
For COc1ccc(C)cc1NCc1cccc(OC)c1OC the results were LRH-1 inv ag 12, NCOA2 inhibitor 9, SRC1 inh -20, NR2F2 inh 3 and SRC3 inh -16.
For COc1ccc(-n2c(-c3ccc(Br)cc3)c[n+]3c2CCc2ccccc2-3)cc1 the results were LRH-1 inv ag 65, NCOA2 inhibitor 17, SRC1 inh 5, NR2F2 inh 38*, SRC3 inh 47, Gal4-VP16 ctr 21* and COUP-TFII conf 31.
`OC[C@@H]1CN(Cc2ccc(-c3ccccc3)cc2)C[C@H](n2cnc3c(NCc4ccncc4)ncnc32)O1` gave LRH-1 inv ag 3, NCOA2 inhibitor 26, SRC1 inh 25, NR2F2 inh 59*, SRC3 inh 8, Gal4-VP16 ctr -4 and COUP-TFII conf 39*.
Clc1ccc2nc(CNc3nc(N4CCOCC4)nc4c3ncn4-c3ccsc3)[nH]c2c1 was read as NR2F2 inh 70*, Gal4-VP16 ctr 19* and COUP-TFII conf 45*.
`COc1ccc(-c2csc3ncnc(NCCCO)c23)cc1` gave LRH-1 inv ag 24, NCOA2 inhibitor 20, SRC1 inh 67*, NR2F2 inh 44*, SRC3 inh 59, Gal4-VP16 ctr 14* and COUP-TFII conf 24.
Cc1ccoc1C(=O)Nc1ccc(CC(=O)O)cc1 was read as LRH-1 inv ag 0, NCOA2 inhibitor 83*, SRC1 inh -18, NR2F2 inh 76*, SRC3 inh 16, Gal4-VP16 ctr 70* and COUP-TFII conf 66*.
CN(c1cccc(Cl)c1)S(=O)(=O)c1cccc(C(=O)Nc2nc3ccccc3[nH]2)c1 was read as LRH-1 inv ag -21, NCOA2 inhibitor -11, SRC1 inh -3, NR2F2 inh 42*, SRC3 inh 0, Gal4-VP16 ctr -39 and COUP-TFII conf -5.
For O=C(Nc1ccc(Cl)c(S(=O)(=O)N2CCOCC2)c1)c1ccc(Cl)nc1 the results were LRH-1 inv ag 13, NCOA2 inhibitor -2, SRC1 inh 18, NR2F2 inh 44*, SRC3 inh 0, Gal4-VP16 ctr 3 and COUP-TFII conf 16.
